Here are results for 61 compounds from PubChem BioAssay AID1063 (University of Pittsburgh Molecular Library Screening Center, 2008).

Screen size: about 200,000 compounds; about 18,000 (9%) were called active. Shown is part of a subset that was picked to be rich in actives. A number with no mark means an inactive call. Rule as the data show it: active = inhibition above about 50%; inactive = the rest. Where a SMILES comes first, the peptide text is derived from it. The star is where a group is joined. Bz = O=C(c1ccccc1)*

A short description of the assay: antileishmanial activity against promastigotes – primary screen (AID 1063).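 Also: promastigotes grown with compound for 44 hours at 28 °C.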 The note with it: Leishmania major promastigotes, resazurin fluorescence viability; at 10 µM; hits give high values.
`CCOC(=O)c1c(N)nn(C(=O)c2ccccc2)c1-c1ccccc1`: the inhibition is 1.03%.
As to `COc1ccccc1N1CCN(C(=O)CN(Cc2ccc(Cl)cc2)S(C)(=O)=O)CC1`, the inhibition is -0.49%.
Consider `Cn1cc(S(=O)(=O)N2CCC(Cc3ccccc3)CC2)c(=O)n(C)c1=O`, for which the inhibition was -5.82%.
As to `O=C(CN1CCN(c2nc(-c3ccccc3)cs2)CC1)NCc1ccc2c(c1)OCO2`, the inhibition was 1.96%.
As to `O=C(COc1ccc(Br)cc1F)NC1CCN(Cc2ccccc2)CC1`, the inhibition was 93.2% (active).
Then `Cc1cc(OC(=O)c2ccccc2)c([N+](=O)[O-])c(=O)[nH]1`, with -2.98%; and `CC(C)=C1SC(N2CCN(c3cccc(C)c3)CC2)=NC1=O`, with 1.42%.
Then `Cc1ccc(OCC(O)CN2CCN(CC(O)COc3ccc(C)cc3Cl)CC2)c(Cl)c1` (stereo unspecified), with -0.86%.
Turning to `N=c1c2c(-c3ccccc3)c(-c3ccccc3)n(Cc3ccccc3)c2ncn1CCCO`, the inhibition was 100% (active).
With `CCNC(=O)c1ccc(OCC(=O)Nc2ccc(F)cc2)c(OC)c1` the figure was 0.66%; with `Cc1ccc(NC(=O)CN2CCC3(O)CCCCC3C2c2ccc3c(c2)OCO3)c(C)c1` (stereo unspecified), 89.1% (active).
Then `O=C(NC(Cc1ccccc1)C(=O)N1CCCC1C(=O)O)c1ccccc1` (stereo not drawn) (Bz-Phe-Pro-OH; configuration not given here), with -8.5%; and `COC(=O)C1=C(C)N(C(C)c2ccccc2)C(=O)/C1=C\c1ccco1` (stereo unspecified), with 12.7%.
For `CCOC(=O)/C(C#N)=C/c1ccc(N2CCCCC2)cc1`, the inhibition is -8.77%.
Then `O=C(C[n+]1ccccc1)N/N=C/c1ccc(O)cc1`, with -6.86%; and `Nc1nc(NCCCN2CCOCC2)nc(Nc2ccccc2)c1[N+](=O)[O-]`, with 47.8%; and `C/C(=N/NC(=O)CCc1ccccc1)c1ccco1`, with 11.8%.
Then `O=C(O)CC(SCC(=O)Nc1ccc(Br)cc1)C(=O)O` (stereo unspecified), with -3.9%; and `O=C(O)CSCC(=O)Nc1ccc(C(F)(F)F)cc1`, with -3.47%.
Turning to `Cc1sc2c(c1C)c(=O)n(-c1ccccc1)c(=O)n2CC(=O)NCC1CCCO1` (stereo unspecified), the inhibition was -0.67%.
With `Cc1c(CCOC(=O)CC23CC4CC(CC(C)(C4)C2)C3)sc[n+]1Cc1ccc([N+](=O)[O-])cc1` the figure was 87.9% (active).
With `CCCCN1C(=S)NC[C@@H]1C(C)CC` (stereo partly specified), the inhibition is -1.31%.
On to `Cc1cccc(C)c1NC(=O)CNC(=O)Cc1ccc(Br)cc1`, for which the inhibition is -3.9%.
With `CC(C)OCCCNC(=S)N1CCC(C(=O)c2ccc3c(c2)OCCO3)CC1` the figure was -1.34%; with `COc1ccc(C2Nc3ccccc3C(=O)N2c2ccc(Cl)cc2)cc1Cn1cc([N+](=O)[O-])cn1` (stereo unspecified), 53.1% (active); with `Cc1ccc(NC(=O)Nc2cccc(C(F)(F)F)c2)nc1`, 11%.
As for `O=C(/C=C/c1ccc2c(c1)OCO2)NCc1cn2cc(Cl)ccc2n1`, the inhibition is -4.11%.
Consider `OCCC1CN(Cc2ccc3nsnc3c2)CCN1C1CCCC1` (stereo unspecified), for which the inhibition was 20.1%.
On to `Cc1ccccc1Nc1nc(N)nc(CN2CCN(c3ccccn3)CC2)n1`, for which the inhibition is 0.34%.
On to `Cc1c(C2=CCN(S(=O)(=O)c3ccc(Cl)cc3)CC2)c2ccccc2n1C`, for which the inhibition is 54.9% (active).
With `CN(CCc1cn[nH]c1)C(=O)CC1C(=O)NCCN1Cc1cccc(Oc2ccccc2)c1` (stereo unspecified), the inhibition was 0.64%.
With `Cc1nn(-c2ccccc2)c(Cl)c1/C=C/C(=O)c1ccc(O)cc1`, the inhibition was 44.1%.
With `O=C(CCn1ccc([N+](=O)[O-])n1)Nc1nccs1` the figure was 11.6%; with `Cc1c(C(=O)N2CCOCC2)[nH]c2ccc(OCc3ccccc3)cc12`, 88.8% (active); with `COc1cccc(-c2nn(C)c3sc(C(=O)N4CCN(c5ccccc5)CC4)cc23)c1`, 20.1%.
On to `O=C(CNCc1ccc(Cl)cc1)Nc1cccc(C(=O)O)c1`, for which the inhibition is 1.28%.
For the compound `COCCCNCCOCCOc1ccc(Cl)cc1Br`, the inhibition was 91.2% (active).
Regarding `Fc1ccc2nc(N3CCCCC3)sc2c1`, the inhibition is 2.6%.
As for `O=C(/C=C/c1cccc([N+](=O)[O-])c1)NCCSCc1ccco1`, the inhibition is 59.6% (active).
With `CCCN(CCC)CCCNC(=O)CNC(=O)c1nn(-c2ccc(OC)cc2)c(=O)c2ccccc12`, the inhibition was 1.38%.
For the compound `Fc1cc(F)c2nc(Nc3nc4c(F)cccc4s3)sc2c1`, the inhibition is 64.3% (active).
Take `CSCC(NS(=O)(=O)c1ccc(C)cc1)C(=O)O` (stereo unspecified): the inhibition is -7.96%.
Regarding `O=C(/C=C/c1ccc(N2CCOCC2)cc1)c1ccccc1`, the inhibition is 13.2%.
For the compound `COc1cccc(-n2c(=S)[nH]c3c(oc4ccccc43)c2=O)c1`, the inhibition was -1.14%.
With `Clc1ccc(-n2nnnc2-c2cnc(-c3ccccn3)nc2-c2cccs2)cc1` the figure was 61.2% (active); with `Nc1ncnc(Nc2cccc(Cl)c2Cl)n1`, -0.16%.
With `CCC(c1nnnn1Cc1ccco1)N(CCc1ccccc1)Cc1cc2cccc(C)c2[nH]c1=O` (stereo unspecified) the figure was 39.7%; with `CS(=O)(=O)N(CC(=O)NCc1ccco1)c1ccc2c(c1)OCO2`, 7.89%; with `COC(=O)c1sccc1NC(=O)c1cc(OC)c(OC)c(OC)c1`, 8.27%.
As to `Cc1ccc(CNC(=O)c2cccnc2Cl)cc1`, the inhibition is 0.71%.
For `O=C(NCc1cccs1)C1CCN(S(=O)(=O)c2ccc(Cl)cc2)CC1`, the inhibition was -6.16%.
For `Cn1c(C(=O)NCCCN2CCN(c3cccc(Cl)c3)CC2)cc2c(=O)n(C)c3ccccc3c21`, the inhibition is 62.5% (active).
For `O=C(NCCOc1ccccc1F)Nc1ccc(Br)cc1`, the inhibition is 1.12%.
As to `O=C1Oc2ccccc2C(=O)/C1=C/c1ccccc1O`, the inhibition is 7.18%.
In the case of `Cc1cc(NC(=O)CSc2nc3cc(Cl)ccc3c(=O)n2Cc2ccco2)no1`, the inhibition was 4.4%.
Regarding `O=C(CSc1nc2ccccc2[nH]1)c1cccs1`, the inhibition is 8.11%.
Regarding `COC(=O)c1cc(NC(=O)CN2CCN(C(C)=O)CC2)cc(C(=O)OC)c1`, the inhibition was 2.15%.
Then `CCOC(=O)C1CCN(C(c2cc3cc(C)cc(C)c3[nH]c2=O)c2nnnn2C2CCCCC2)CC1` (stereo unspecified), with 88.6% (active); and `CCOC(=O)/C=c1\s/c(=C\c2ccc(C#N)cc2)c(=O)n1CC(=O)Nc1cccc(C)c1C`, with -1.97%.
As to `Cc1cccc2cc(CN(C(=O)c3cccs3)c3ccccc3)c(=O)[nH]c12`, the inhibition was -3.04%.
In the case of `Cc1ccc(NC(=O)Nc2ccc3oc(C)nc3c2)cc1`, the inhibition was 2.15%.
